Reference: PubChem BioAssay
The source made the active and inactive calls. Unless noted, the rule behind the calls is not given here.

Key:
[1] = HepG2 liver cancer cell viability effects, profiling panel, resazurin fluorescence, 24 h, PK04 Diversity Set (AID 1172); conditions: higher = more signal
[2] = basal S. cerevisiae growth modulation, no modifier, primary screen, OD600, strain BY4716, 24 h, basal condition (AID 1173); conditions: OD600, 24 h, higher = more signal, called active from +8 up or from −8 down
[3] = MM1S myeloma cell viability, profiling panel, resazurin fluorescence, basal, 24 h, PK04 Diversity Set (AID 1174); conditions: higher = more signal, called active from +8 up or from −8 down;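 note: MM1S multiple myeloma cell line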
[4] = target: Dihydroorotate dehydrogenase (quinone), mitochondrial (Plasmodium falciparum (isolate 3D7)) (UniProt Q08210); assay: PfDHODH enzyme inhibitors, primary screen, biochemical, C-terminal His tag, absorbance 600 nm (AID 1175); conditions: DCIP absorbance 600 nm, higher = more signal, called active from +8 up or from −8 down;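 note: recombinant parasite enzyme with a five histidine tag at its C terminus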
[5] = P. aeruginosa biofilm formation inhibitors, primary screen, strain PAO1, LB-PBS medium, absorbance 600 nm (AID 1176); conditions: P. aeruginosa PAO1 growth/biofilm, A600, 12 h; higher = more signal
[6] = S. cerevisiae RM11-1a growth modifiers, primary screen, strain RM11-1a, OD600, basal, 24 h (AID 1177); conditions: OD600, 24 h, higher = more signal, called active from +8 up or from −8 down;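 note: cultures grown under basal conditions with no added stressor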
[7] = E. coli acrAB mutant growth effects, primary screen, E. coli filamentation inducers, strain DRC39, OD650, 24 h (AID 1178); conditions: higher = more signal, called active from +8 up or from −8 down;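 note: growth measured as culture turbidity by optical density at 650 nm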
[8] = E. coli acrAB mutant growth effects, primary screen, E. coli filamentation inducers, strain DRC39, OD650, 48 h (AID 1179);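 note: screen aims at cell division blockers that make cells filament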; conditions: E. coli DRC39 delta-acrAB growth, higher = more signal, called active from +8 up or from −8 down
[9] = RPMI8226 myeloma cell viability, profiling panel, resazurin fluorescence, basal, 24 h, PK04 Diversity Set (AID 1180); conditions: higher = more signal;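 note: RPMI8826 multiple myeloma cell line at 5000 cells per well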
[10] = target: E3 ubiquitin-protein ligase XIAP (Homo sapiens) (UniProt P98170); assay: XIAP binders, primary screen, biophysical, small-molecule microarray, fluorescence 635 nm (AID 1181); conditions: small-molecule microarray binding, higher = more signal;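 note: score merges 667 nm emission and signal to noise over triplicate slides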
[11] = system: XIP peptide (Xip251-270) binding; assay: small-molecule binders of XIP peptide, primary screen, biochemical, small-molecule microarray, fluorescence 635/667 nm, 0.1 µg/mL protein (AID 1182); conditions: fluorescent protein binding, 635 nm, higher = more signal, called active from +8 up or from −8 down
XIP peptide (Xip251-270) = assay: small-molecule binders of XIP peptide, primary screen, biochemical, small-molecule microarray, fluorescence 635/667 nm, 0.5 µg/mL protein (AID 1183); conditions: small-molecule microarray binding, fluorescence 635 nm; higher = more signal
[12] = Plasmodium falciparum growth inhibition, primary screen, strain 3D7, DAPI fluorescence, 100 nL (AID 1184);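 note: parasites grown inside human red blood cells in medium with human serum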; conditions: P. falciparum 3D7 growth, 3 d, higher = more signal
[13] = target: Homeobox protein Hox-A13 (Mus musculus) (UniProt Q62424); assay: inhibitors of HoxA13-DNA binding, primary screen, biochemical, fluorescence polarization, labeled oligonucleotide (AID 1185); conditions: 15 min, higher = more signal, called active from +8 up or from −8 down
[14] = inhibitors of hydroxyurea-induced Chk1 phosphorylation, primary screen, imaging, HeLa, phospho-Chk1 antibody, percent positive cells (AID 1186); conditions: hydroxyurea-induced phospho-Chk1 immunofluorescence imaging, higher = more signal
[15] = inhibitors of hydroxyurea-induced Chk1 phosphorylation, primary screen, imaging, HeLa, phospho-Chk1 nuclear intensity (AID 1187); conditions: hydroxyurea-induced phospho-Chk1 immunofluorescence imaging, higher = more signal

Homeobox protein Hox-A13 (Mus musculus), sequence (Q62424 whole entry, looked up): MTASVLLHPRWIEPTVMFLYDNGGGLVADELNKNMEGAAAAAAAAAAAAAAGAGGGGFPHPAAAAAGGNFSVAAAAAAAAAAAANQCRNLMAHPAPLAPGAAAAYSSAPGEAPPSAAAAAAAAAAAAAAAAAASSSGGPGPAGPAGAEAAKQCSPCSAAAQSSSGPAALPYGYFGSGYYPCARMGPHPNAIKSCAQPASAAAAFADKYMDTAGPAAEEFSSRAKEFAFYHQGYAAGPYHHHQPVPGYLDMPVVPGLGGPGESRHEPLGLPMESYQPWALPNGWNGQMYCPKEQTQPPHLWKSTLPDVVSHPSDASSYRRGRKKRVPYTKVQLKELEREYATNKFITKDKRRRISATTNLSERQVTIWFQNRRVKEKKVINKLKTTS
Dihydroorotate dehydrogenase (quinone), mitochondrial (Plasmodium falciparum (isolate 3D7)), sequence (Q08210 whole entry, looked up): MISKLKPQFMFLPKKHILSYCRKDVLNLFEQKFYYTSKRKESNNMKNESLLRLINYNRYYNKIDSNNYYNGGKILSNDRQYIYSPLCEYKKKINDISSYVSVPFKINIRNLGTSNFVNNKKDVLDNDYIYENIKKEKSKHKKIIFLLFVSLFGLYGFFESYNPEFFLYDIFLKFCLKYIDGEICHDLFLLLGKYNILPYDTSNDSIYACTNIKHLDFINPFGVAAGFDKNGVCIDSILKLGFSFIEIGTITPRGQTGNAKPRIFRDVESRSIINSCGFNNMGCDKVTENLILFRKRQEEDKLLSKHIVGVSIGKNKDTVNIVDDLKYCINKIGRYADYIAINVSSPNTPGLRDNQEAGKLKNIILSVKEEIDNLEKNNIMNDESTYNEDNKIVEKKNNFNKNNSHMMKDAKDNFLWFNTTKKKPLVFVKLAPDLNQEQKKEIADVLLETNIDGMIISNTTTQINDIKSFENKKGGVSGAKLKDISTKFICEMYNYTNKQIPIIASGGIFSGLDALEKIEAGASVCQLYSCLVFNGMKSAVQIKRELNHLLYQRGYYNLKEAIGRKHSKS
E3 ubiquitin-protein ligase XIAP (Homo sapiens), sequence (P98170 whole entry, looked up): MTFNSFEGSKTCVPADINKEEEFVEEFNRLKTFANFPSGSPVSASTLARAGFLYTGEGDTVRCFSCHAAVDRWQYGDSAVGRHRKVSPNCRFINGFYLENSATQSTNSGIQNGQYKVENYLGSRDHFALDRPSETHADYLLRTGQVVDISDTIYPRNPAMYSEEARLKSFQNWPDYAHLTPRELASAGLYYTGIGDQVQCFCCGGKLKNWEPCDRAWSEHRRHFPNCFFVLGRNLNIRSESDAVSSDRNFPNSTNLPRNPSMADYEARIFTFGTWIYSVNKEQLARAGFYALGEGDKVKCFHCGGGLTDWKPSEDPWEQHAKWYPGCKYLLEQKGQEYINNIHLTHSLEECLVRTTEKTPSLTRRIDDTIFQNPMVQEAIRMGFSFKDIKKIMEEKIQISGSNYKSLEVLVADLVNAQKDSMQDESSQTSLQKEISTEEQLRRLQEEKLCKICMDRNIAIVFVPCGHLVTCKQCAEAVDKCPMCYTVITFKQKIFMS

## COC(=O)[C@H](C)NC(=O)CCC1CC(OC(=O)NCCc2ccc(F)cc2)CC2(CCCC(COC(=O)NCCc3ccc(Cl)cc3)O2)O1 (some centres undefined)
[1]
  z-score: 0.315
[2]
  z-score: 0.592 (inactive)
[3]
  z-score: 0.349 (inactive)
[4]
  composite z-score: -0.532 (inactive)
[5]
  z-score: 0.45 (inactive)
[6]
  z-score: 0.825 (inactive)
[7]
  z-score: 0.718 (inactive)
[8]
  z-score: 0.942 (inactive)
[9]
  z-score: 0.761
[10]
  composite z-score: -0.0918
[11]
  composite z-score: 0.503 (inactive)
XIP peptide (Xip251-270)
  composite z-score: 0.729
[12]
  z-score: -1.5
[13]
  z-score: -2.44 (inactive)

## CCCNC(=O)[C@@H]1c2ccccc2C(=O)N(c2ccc(C)cn2)[C@H]1c1ccc(CO)cc1
[1]
  z-score: 0.306
[2]
  z-score: 0.325 (inactive)
[3]
  z-score: -0.472 (inactive)
[4]
  composite z-score: -0.165 (inactive)
[5]
  z-score: 0.388 (inactive)
[6]
  z-score: -0.826 (inactive)
[7]
  z-score: 0.232 (inactive)
[8]
  z-score: 0.0239 (inactive)
[9]
  z-score: -0.682
[10]
  composite z-score: -0.165
[11]
  composite z-score: -0.239 (inactive)
XIP peptide (Xip251-270)
  composite z-score: -0.314
[12]
  z-score: 0.167
[13]
  z-score: -2.4 (inactive)
[14]
  z-score: 0.929 (inactive)
[15]
  z-score: 0.52 (inactive)

## COc1cccc([C@H]2Oc3ccc(OC)cc3C(=NOC(C)CN3CCCc4nc(C)c(C)cc43)[C@@H]2O)c1 (some centres undefined)
[1]
  z-score: -0.948
[2]
  z-score: -0.872 (inactive)
[3]
  z-score: -0.944 (inactive)
[4]
  composite z-score: 0.956 (inactive)
[5]
  z-score: -0.136 (inactive)
[6]
  z-score: -0.168 (inactive)
[7]
  z-score: -0.0128 (inactive)
[8]
  z-score: -0.565 (inactive)
[9]
  z-score: -0.948
[10]
  composite z-score: 0.271
[11]
  composite z-score: 0.22 (inactive)
XIP peptide (Xip251-270)
  composite z-score: -0.452
[12]
  z-score: -1.06
[13]
  z-score: -8.09 (active)

## C#CCCCON=C1C[C@@H](O)[C@@H](O)[C@@H]2[C@@H]3C(=O)N([C@@H](C)c4ccccc4)C(=O)[C@@H]3CC[C@H]12
[1]
  z-score: -0.331
[2]
  z-score: -1.27 (inactive)
[3]
  z-score: 0.8 (inactive)
[4]
  composite z-score: -2.87 (inactive)
[5]
  z-score: -0.389 (inactive)
[6]
  z-score: -1.35 (inactive)
[7]
  z-score: -0.0604 (inactive)
[8]
  z-score: -0.12 (inactive)
[9]
  z-score: 0.357
[10]
  composite z-score: 0.0537
[11]
  composite z-score: -0.396 (inactive)
XIP peptide (Xip251-270)
  composite z-score: 0.164
[12]
  z-score: -1.46
[13]
  z-score: -2.2 (inactive)

## C[C@H](c1ccccc1)N1C(=O)[C@H]2[C@H]3[C@H](O)[C@H](O)CC(=O)[C@@H]3CC[C@H]2C1=O
[1]
  z-score: -0.353
[2]
  z-score: 0.205 (inactive)
[3]
  z-score: -0.486 (inactive)
[4]
  composite z-score: -0.303 (inactive)
[5]
  z-score: 0.544 (inactive)
[6]
  z-score: -0.897 (inactive)
[7]
  z-score: -0.159 (inactive)
[8]
  z-score: -0.0569 (inactive)
[9]
  z-score: -0.523
[10]
  composite z-score: -0.0826
[11]
  composite z-score: 0.0518 (inactive)
XIP peptide (Xip251-270)
  composite z-score: 0.771
[12]
  z-score: 0.0307
[13]
  z-score: -1.84 (inactive)

## COC(=O)[C@H](C)NC(=O)[C@@H](C)CO
[1]
  z-score: -1.1
[2]
  z-score: -0.0616 (inactive)
[3]
  z-score: -1.15 (inactive)
[4]
  composite z-score: 0.38 (inactive)
[5]
  z-score: -0.351 (inactive)
[6]
  z-score: 0.312 (inactive)
[7]
  z-score: -1.45 (inactive)
[8]
  z-score: -0.489 (inactive)
[9]
  z-score: -0.855
[10]
  composite z-score: -0.102
[11]
  composite z-score: 0.316 (inactive)
XIP peptide (Xip251-270)
  composite z-score: 0.332
[12]
  z-score: -0.613
[13]
  z-score: -1.61 (inactive)

## CC[C@@H](c1ccccc1)n1c(=O)n2n(c1=O)[C@H]1[C@H](O)[C@@H]3O[C@@H]3C(=NOCC=C(C)CCC=C(C)C)[C@H]1CC2
[1]
  z-score: -0.301
[2]
  z-score: 0.11 (inactive)
[3]
  z-score: -0.16 (inactive)
[4]
  composite z-score: 0.0031 (inactive)
[5]
  z-score: -0.261 (inactive)
[6]
  z-score: 1.01 (inactive)
[7]
  z-score: -0.271 (inactive)
[8]
  z-score: -1.98 (inactive)
[9]
  z-score: -0.451
[10]
  composite z-score: -0.141
[11]
  composite z-score: 0.17 (inactive)
XIP peptide (Xip251-270)
  composite z-score: 0.4
[12]
  z-score: -0.444
[13]
  z-score: -3.96 (inactive)

## CC[C@@H](c1ccccc1)n1c(=O)n2n(c1=O)[C@H]1[C@H](O)[C@@H]3O[C@@H]3C(=NOCC(C)C)[C@H]1CC2
[1]
  z-score: -0.0871
[2]
  z-score: 0.747 (inactive)
[3]
  z-score: -0.349 (inactive)
[4]
  composite z-score: 0.777 (inactive)
[5]
  z-score: -0.413 (inactive)
[6]
  z-score: 0.49 (inactive)
[7]
  z-score: 0.258 (inactive)
[8]
  z-score: -1.31 (inactive)
[9]
  z-score: 0.0402
[10]
  composite z-score: -0.0525
[11]
  composite z-score: -0.242 (inactive)
XIP peptide (Xip251-270)
  composite z-score: 0.68
[12]
  z-score: -0.265
[13]
  z-score: -2.28 (inactive)

## COC(=O)[C@H]1COC(c2ccc(OCCCO)cc2)=N1
[1]
  z-score: -0.652
[2]
  z-score: -0.928 (inactive)
[3]
  z-score: 0.107 (inactive)
[4]
  composite z-score: 0.335 (inactive)
[5]
  z-score: 0.149 (inactive)
[6]
  z-score: -0.286 (inactive)
[7]
  z-score: 0.057 (inactive)
[8]
  z-score: -0.645 (inactive)
[9]
  z-score: 0.492
[10]
  composite z-score: -0.103
[11]
  composite z-score: 0.239 (inactive)
XIP peptide (Xip251-270)
  composite z-score: 0.871
[12]
  z-score: -0.264
[13]
  z-score: -3.56 (inactive)
[14]
  z-score: 0.101 (inactive)
[15]
  z-score: -0.388 (inactive)

## CC(C)(C)N1C(=O)[C@H]2[C@H]3[C@H](O)[C@H](O)CC(=NO[C@@H]4O[C@H](CO)[C@@H](O)[C@H](O)[C@H]4O)[C@@H]3CC[C@H]2C1=O
[1]
  z-score: -0.332
[2]
  z-score: -0.597 (inactive)
[3]
  z-score: -0.236 (inactive)
[4]
  composite z-score: 0.0902 (inactive)
[5]
  z-score: 0.0821 (inactive)
[6]
  z-score: -0.471 (inactive)
[7]
  z-score: 0.398 (inactive)
[8]
  z-score: 0.441 (inactive)
[9]
  z-score: -0.449
[10]
  composite z-score: 0.144
[11]
  composite z-score: 1.16 (inactive)
XIP peptide (Xip251-270)
  composite z-score: 0.26
[12]
  z-score: 2.01
[13]
  z-score: 0.0059 (inactive)
